Compounds with a hit are over-represented: about 1.5% of the library has one in this group of screens.
USP2a inhib – qHTS Assay for Inhibitors of Ubiquitin-specific Protease USP2a; Ubiquitin carboxyl-terminal hydrolase 2 (Homo sapiens), O75604; USP2a enzymatic assay, qHTS inhibition; Potency, µM (titrated, usually from 38.3 µM), hits mostly inhibitors; actives 0.1% (n = 60,000); AID 927, 2007; note: nearly all actives have a fitted effect of over 60% in size
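USP2 core (20nM final) preincubated 30 min RT with compound, then Ub-PLA2 20nM and NBD C6-HPC 20uM final added; buffer 20mM Tris-HCl pH 8.0, 2mM CaCl2. Fluorescence Ex 460/Em 535 read at 0 and 2.5 h; normalized to NEM.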
Caspase-1 inhib – qHTS Assay for Allosteric/Competitive Inhibitors of Caspase-1. Potency, µM (top dose mostly 57.5 µM), most hits filed as inhibitors. AID 900, 2007. actives 0.03% (n = 75,000). Caspase-1 enzyme, Ac-WEHD-AFC fluorogenic rate. P29466
BRCT PPI green – qHTS Assay for Inhibitors of BRCT-Phosphoprotein Interaction (Green Fluorophore). Potency, µM (titrated, usually from 76.9 µM), actives largely listed as inhibitors. Breast cancer type 1 susceptibility protein (Homo sapiens), P38398. BRCA1 BRCT-phosphopeptide binding, green fluorescence polarization. actives 0.05% (n = 75,000)
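Compounds were incubated for 12 min at room temperature with a complex of 100 nM fluorescein-tagged pBACH1 decapeptide and 250 nM His-tagged BRCT protein. Buffer was phosphate pH 7.3 with EDTA, DTT and Tween 20. Disruption of binding lowers the polarization signal.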
15-hLO inh – qHTS Assay for Inhibitors of 15-hLO (15-human lipoxygenase); Polyunsaturated fatty acid lipoxygenase ALOX15 (Homo sapiens), P16050; purified 15hLO-1, xylenol orange hydroperoxide absorbance; Potency, µM (series often up to 57.1 µM), actives largely listed as inhibitors; actives 1.4% (n = 74,000); note: nearly all actives have a fitted effect of over 55% in size
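Quantitative HTS in 25 mM Hepes pH 7.5 containing 0.01% Triton X-100: human 15hLO-1 at 40 nM, arachidonic acid at 50 uM, 6 min turnover. Product quantified via ferrous oxidation/xylenol orange, 573:405 nm absorbance ratio.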
BRCT PPI red – qHTS Assay for Inhibitors of BRCT-Phosphoprotein Interaction (Red Fluorophore); Breast cancer type 1 susceptibility protein (Homo sapiens), P38398; BRCT-phosphopeptide binding, red fluorescence polarization; actives 0.03% (n = 75,000); Potency, µM (doses to about 76.9 µM), usual class: inhibitors; AID 892, 2007
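Fluorescence polarization: 100 nM His-tagged BRCA1 BRCT with 100 nM TAMRA-labelled phospho-BACH1 decapeptide, phosphate buffer pH 7.3 with 150 mM NaCl, DTT, 0.01% Tween 20; 12 min RT. Binding inhibition seen as FP decrease.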
Casp7 inh – qHTS Assay for Allosteric/Competitive Inhibitors of Caspase-7 | AID 889, 2007 | actives 0.02% (n = 75,000) | recombinant caspase-7, Ac-DEVD-AFC fluorescence rate | Potency, µM (titrated, usually from 57.5 µM), most hits filed as inhibitors | P55210; active = well fitted inhibition curve with a large enough effect in the main read-out, with a control signal flat, not every such curve was filed as active; inconclusive = small, poorly fitted or top-dose-only effect, or a change in a side signal
Large screens that a line does not name were inactive; ! = a repeat was not active. Unless noted, calls come from the whole dose curve; as a rule, active = well fitted curve in the direction sought with a large enough effect; inconclusive = small, poorly fitted or top-dose-only effect, or another doubt; inactive = no such curve, though single readings can be large; an effect the other way counts as inactive or inconclusive.

c1ccc2c(-c3ccncc3)c[nH]c2c1	none
c1ccc(-c2csc(-c3nc4ccccc4[nH]3)n2)cc1	BRCT PPI green inconclusive, 15-hLO inh 7.9µM (no result: USP2a inhib)
Cc1c(C(=O)NCCC2=CCCCC2)oc2ccc(S(=O)(=O)N3CCOCC3)cc12	15-hLO inh 16µM
Cn1c(-c2nc(-c3ccccc3)cs2)nc2ccccc21	BRCT PPI green 40µM, 15-hLO inh inconclusive (no result: USP2a inhib)
COc1ccccc1NS(=O)(=O)c1cc(C(=O)O)ccc1F	none (no result: USP2a inhib)
Cc1csc(-c2coc3cc(O)cc(C)c3c2=O)n1	15-hLO inh 16µM
CN(C)CCNc1c2c(c(C#N)c3nc4ccccc4n13)CCCC2	Casp7 inh inconclusive (no result: Caspase-1 inhib)
CCc1ccc(NC(=O)C2CC(=O)N=C(N)S2)cc1 (configuration not stated)	none
COc1ccccc1-c1nccc(NCc2cccs2)n1	15-hLO inh 10µM
C/C(CCN1CCCc2nc(C)c(C)cc21)=N\OC[C@@H](O)[C@@H]1O[C@@H]2OC(C)(C)O[C@@H]2[C@H]1O	none (no result: USP2a inhib)
CC(C)(C)N1C(=O)[C@H]2[C@H]3[C@H](O)[C@H](O)C/C(=N/NC(=O)OCc4ccccc4)[C@H]3CC[C@@H]2C1=O	none (no result: USP2a inhib)
CO[C@@H]1COC(=O)[C@H]2CCCN2C(=O)C/C=C\[C@@H](C)[C@H](OC)COC(=O)[C@H]2CCCN2C(=O)C/C=C\[C@H]1C	none (no result: USP2a inhib)
CCCCCCC1=Cc2cc(OC)c(OC)cc2C(C2(C(=O)OCC)CCCC2=O)O1 (configuration not stated)	none (no result: USP2a inhib)
C=CCC1C=CC(Oc2ccc(OC)cc2)C(CO)O1 (configuration not stated)	none (no result: USP2a inhib)
COc1ccccc1CN(Cc1cc2cc(C)ccc2[nH]c1=O)Cc1nnnn1Cc1ccco1	Caspase-1 inhib inconclusive, 15-hLO inh 7.94µM
Nc1cccc(-c2nc3ccccc3[nH]2)c1	none
COc1ccc(NC(=O)c2[nH]c(C)c(C(C)=O)c2C)cc1Cl	15-hLO inh 31.6µM
CCOc1ccccc1N1CSC2=C(C#N)C(c3c(OC)ccc4ccccc34)CC(=O)N2C1 (configuration not stated)	15-hLO inh inconclusive (no result: USP2a inhib)
CO[C@H]1COC(=O)C/C=C\[C@H](C)[C@@H](OC)COC(=O)[C@@H](C)NC(=O)C/C=C\[C@@H]1C	none (no result: USP2a inhib)
COc1ccc(OC)c(S(=O)(=O)Nc2ccc(C(N)=O)cc2)c1	none
Cc1nc(NCc2ccccc2)c2nc(-c3ccccc3)n(CCN3CCOCC3)c2n1	15-hLO inh 20µM (no result: USP2a inhib)
CCc1ccc(CNc2ccc(N3CCN(C(C)=O)CC3)cc2)cc1	15-hLO inh 15.8µM
Cc1ccc(N=Nc2c(O)c(S(=O)(=O)O)cc3cc(S(=O)(=O)O)ccc23)c(C)c1	none (no result: USP2a inhib)
C[n+]1cc2c3c(ccc2c2ccc4cc5c(cc4c21)OCO5)OCO3	USP2a inhib inconclusive, 15-hLO inh 10µM
N#Cc1cc2c(nc1SCc1cccnc1)CCCC2	15-hLO inh 15.8µM
CCOc1ccccc1C(=O)Nc1cc(Cl)ccc1O	USP2a inhib 13µM, 15-hLO inh 10µM
CN(C)c1ccc(-c2nccc(NCc3cccs3)n2)cc1	USP2a inhib inconclusive, 15-hLO inh inconclusive
CCOc1ccc2[nH]c(=O)c(CN(Cc3nnnn3Cc3ccco3)C3CCCCC3)cc2c1	Caspase-1 inhib inconclusive, 15-hLO inh 3.16µM (no result: USP2a inhib)
COc1cccc(Cn2c(=O)c(-c3cccs3)nc3cnc(N4CCNCC4)nc32)c1	Casp7 inh inconclusive (no result: Caspase-1 inhib)
CC(C)Oc1ccc(C(=O)Nc2ccc(N3CCCC3)cc2)cc1	15-hLO inh 1.26µM
Nc1nc(Cc2ccccc2)nc(Cc2ccccc2)c1-c1ccccc1	none (no result: USP2a inhib)
C/C=C\C1=C(CO)C(=O)C2O[C@]2(CC=C(C)C)C1=O (some centres not stated)	none (no result: USP2a inhib)
N#CC1=C2SCN(Cc3ccco3)CN2C(=O)CC1c1cccc2ccccc12 (configuration not stated)	15-hLO inh 7.9µM
COc1ccc(O)c(-c2cc(-c3cccs3)[nH]n2)c1	15-hLO inh 25.1µM
O=C1CC(/C=C/c2ccco2)=Nc2ccccc2N1	15-hLO inh 5.01µM, BRCT PPI red inconclusive
N=C1N=C(N)c2cc3ccccc3cc21	Caspase-1 inhib inconclusive, Casp7 inh inconclusive (no result: USP2a inhib)
CCn1c(C(=O)NCCCc2ccccc2)cc2sccc21	15-hLO inh 20µM (no result: USP2a inhib)
OCC1OC(/C=C\c2ccccc2)C=CC1Oc1ccc2c(c1)OCO2 (configuration not stated)	none (no result: USP2a inhib)
O=C1Nc2cccnc2Sc2ccccc21	15-hLO inh 15.8µM
COc1ccc(CNc2ncnc3ccc(-c4ccc(N(C)C)cc4)cc23)c(OC)c1	USP2a inhib inconclusive, 15-hLO inh inconclusive
Cc1cccc2cc(CN(CCCO)C(=O)Nc3ccc(Cl)cc3)c(=O)[nH]c12	none
O=C(c1ccco1)[C@@H]1[C@@H]2C(=O)N(c3ccc(Br)cc3)C(=O)[C@@H]2C2c3ccccc3C=CN21 (some centres not stated)	Casp7 inh inconclusive (no result: Caspase-1 inhib)
O=C(O)c1ccc(NS(=O)(=O)c2cccc3ccccc23)cc1	none (no result: USP2a inhib)
CCOC(=O)c1nn(-c2ccccc2)c(=O)c2c(N)scc12	Caspase-1 inhib inconclusive, 15-hLO inh 5µM
CCCCN(CC)S(=O)(=O)c1cccc2cccnc12	none (no result: USP2a inhib)
COc1ccc(S(=O)(=O)N2c3ccc(Cl)cc3[C@](O)(c3ccccc3Cl)[C@@H]2C(=O)N2CCC[C@H]2C(N)=O)cc1OC	15-hLO inh 15.8µM (no result: USP2a inhib)
Nc1nc(=O)c2[nH]cnc2n1O	none (no result: USP2a inhib)
Cc1nc2ccccc2c(=O)n1NC(=O)COc1ccccc1	none
N#C[C@@H]1[C@@H]2C(=O)N(c3ccc4c(c3)OCCO4)C(=O)[C@@H]2C2c3ccccc3C=CN21 (some centres not stated)	Caspase-1 inhib 31.6µM, 15-hLO inh inconclusive, Casp7 inh inconclusive
C=CCOCC1CN2C(CCC(C)C2c2ccc(Br)cc2)C(=O)O1 (configuration not stated)	none (no result: USP2a inhib)
N#Cc1c(N)nc2c(c1-c1ccc3c(c1)OCO3)CCCCCC2	none
NC(=O)c1cc(Br)cc2c3c([nH]c12)CCCC3	USP2a inhib inconclusive, 15-hLO inh 7.9µM
COc1ccc(OC)c(S(=O)(=O)Nc2ccc(O)c3ccccc23)c1	Caspase-1 inhib inconclusive, 15-hLO inh 25.1µM
CC1CCCCN1c1nc(-c2ccncc2)nc2ccccc12 (configuration not stated)	USP2a inhib 10µM, 15-hLO inh inconclusive
